# Compound activity from PubChem.
# Tg IFNy HTS: T. gondii growth inhibition under IFN-gamma; Toxoplasma gondii growth in IFN-gamma-treated host cells; stronger effect = lower value; activity change, negative = inhibition, % (test concentration not listed); AID 1259416; actives 3.8% (n = 69,000); in the data active means activity change below about -70%, passing the limit was not always enough;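 further: host cells are HeLa cells infected with Toxoplasma gondii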
# Numbers stand for hits; – = inactive; ! = not confirmed by another sample. Only a selection was taken, and hits are over-represented in it overall.
SMILES,Tg IFNy HTS
CCc1ccc(CNC(=O)c2nc(Nc3ccc(C)cc3)c3ccccc3n2)cc1,–
Cc1c(-c2nnnn2-c2ccc(F)cc2)cnc2cc3c(cc12)OCO3,–
C=CCOCc1cncc2c1CCN(S(=O)(=O)c1ccccc1)C2,–
Cn1nccc1-c1nc(NCc2ccccn2)ncc1-c1ccsc1,-93.0
CCCN(CCC)S(=O)(=O)c1ccc(C(=O)NCCc2ccc(OC)c(OC)c2)cc1,–
CCOc1nc(Nc2ccc(C3Nc4ccccc4O3)cc2)nc(OCC)n1 (stereo not given),–
CC(C)c1ccc(C(NC(=O)CCc2ccccc2)c2ccc3cccnc3c2O)cc1 (stereo not given),-102
Cc1cc(-c2onc(C)c2C(=O)Oc2ccc(Cl)cc2)no1,–
CC[C@]1(O)CC2CN(CCc3c([nH]c4ccccc34)[C@@](C(=O)OC)(c3cc4c(cc3OC)N(C)[C@H]3[C@@](O)(C(=O)OC)[C@H](OC(C)=O)[C@]5(CC)C=CCN6CC[C@]43[C@@H]65)C2)C1 (stereo not given in full),-82
Cn1ccnc1-c1nn(CCNC(=O)COc2ccccc2)cc1-c1ccc(F)cc1,–
C=CCn1c2c(ccc1=O)CCN(c1cc(OC)ncn1)CC2,–
Fc1ccc(-c2nccn2CCCc2nn[nH]n2)c(Cl)c1,–
CO[C@H]1CN(C)C(=O)c2cc(NS(=O)(=O)c3cccc(Cl)c3)ccc2OC[C@@H](C)NC[C@H]1C,–
CC(C)c1nc2ccccc2c2nn(Cc3cc4c(cc3Cl)OCO4)c(=O)n12,–
Cc1nc(-c2cccnc2)nc(N2CCCN(c3ccc(C(F)(F)F)cn3)CC2)c1Cl,-98
CN(C)CC1(O)CCCN(S(=O)(=O)N(C)Cc2ccccc2)CC1 (stereo not given),-77.9
Cc1noc(CCC(=O)Nc2ccc(Cl)c(-c3nc4ccccc4s3)c2)n1,–
CCN(CC)C(=O)c1cc(C)nc2c1c(=O)n(Cc1nc(-c3ccccc3Cl)oc1C)c(=O)n2C,–
COCC1CN(CCc2ccccc2)CCN(C(=O)CCc2ccccc2)C1 (stereo not given),–
CC(C)[C@H](N)C(=O)OCCOCn1cnc2c(=O)[nH]c(N)nc21,–
CSc1nsc(SCC(=O)Nc2ccc(C)cc2)n1,–
COCCN1C(=O)CCC12CCN(C(=O)c1cnoc1C)CC2,–
CC(C)(C)c1ccc(-c2noc(CSc3ccccn3)n2)cc1,–
CCOc1ccccc1N(Cc1nc(-c2ccc(C)cc2)oc1C)S(=O)(=O)c1cccs1,–
COC(=O)c1c(NCc2c(C)noc2C)c2ccccc2[nH]c1=O,–
SMILES,Tg IFNy HTS
Cn1cc(C(CNC(=O)Nc2ccc(Br)cc2F)c2cccnc2)c2ccccc21 (stereo not given),–
CCC(C(=O)N1CCC[C@@H]1C(=O)NCCc1csc(-c2ccccc2)n1)c1ccccc1 (stereo not given in full),–
COc1ccc(-c2nc(C)c(CCNC(=O)C(=O)Nc3c(C)cccc3C)s2)cc1OC,–
O=C(CCn1nnc(-c2ccccc2)n1)N1CCCn2cncc2C1,–
CCc1ccc(-c2nccn2Cc2cccnc2)nc1,–
Clc1ccccc1CSc1nc(NC2CCCCC2)c2ccccc2n1,–
CCN1C(=O)CCc2cc(NC(=O)/C=C/c3ccccc3)ccc21,-83
CC(C)NC(=O)c1ccc2ccccc2n1,–
CCNC(=O)c1ccc(N2CCN(Cc3ccc4c(c3)OCCO4)CC2)nc1,–
Cc1ccc(-c2cc(O)c3c(c2)CN(C(=O)CCCn2cncn2)CCO3)cc1,-76
CCc1ccccc1NC(=O)N1CCC2(CC1)Nc1cc(OC)ccc1-n1cccc12,–
CCCN1C(=O)CCc2cc(NC(=O)c3ccc(C)cc3)ccc21,–
COc1cccc(-c2[nH]ncc2C(=O)N2C[C@@H]3[C@@H]4CC[C@@H](C4)[C@@H]3C2)c1,–
Cc1ccc(-c2nc(Cn3nnc(-c4nc(-c5cccc(Cl)c5)no4)c3C)c(C)o2)cc1,–
CCOc1cc(CCC(=O)N2CCc3[nH]c4c(Cl)cccc4c3C2)on1,–
Cn1c(SCc2ccccc2)nnc1-c1ccc(C(C)(C)C)cc1,–
COc1ncccc1-c1ccc(S(N)(=O)=O)cc1F,–
COCCN(Cc1cccs1)CC1CCOC1 (stereo not given),–
COc1ccc(S(=O)(=O)Nc2ccc3c(c2)C(=O)N([C@@H](C)CO)C[C@@H](C)[C@H](CN(C)C(=O)Nc2c(C)noc2C)OCCCC[C@@H](C)O3)cc1,–
Cc1ccc(-c2nnn(CC(=O)Nc3ccc(N4CCCS4(=O)=O)cc3)n2)cc1,–
CN(C)c1cc(NCc2cn3c(n2)CN(CC2CC2)CC3)ncn1,–
Cc1cccc(CN2CC[C@@H]3[C@H]2CCN3C(=O)c2cscn2)c1,–
COc1ccc2c(c1)NC1(CCN(S(=O)(=O)c3c(C)cc(C)cc3C)CC1)c1cccn1-2,–
Cn1c(-c2ccccc2)cnc1NC(=O)c1cccn(CC(=O)N2CCCC2)c1=O,–
Cc1nc(-c2cc(C(=O)NCCN(C)C)c3ccccn23)cn1-c1nccs1,–
SMILES,Tg IFNy HTS
C[C@@H](Oc1cc(-c2cnn(C3CCNCC3)c2)cnc1N)c1c(Cl)ccc(F)c1Cl,-78
Cc1cc(-c2cnc(N3CCCC3)nc2C2CCN(C(=O)c3n[nH]c4c3CCC4)CC2)on1,-82.3
CCC(=O)N1CCc2cc(C(=O)O)c(-c3ccncc3)nc2CC1,–
COc1nc(Nc2ccccc2)nc(OC)n1,-116
COCCN1C[C@@H]2CN(C(=O)c3cnn(C)c3)C[C@H]2C1=O,–
COc1ccc(S(=O)(=O)Nc2ccc3c(c2)OC[C@@H](C)N(Cc2cc(F)ccc2F)C[C@@H](C)[C@H](OC)CN(C)C3=O)cc1,-90
O=C(Cn1ncc2c(N3CCOCC3)ncnc21)NCc1ccccc1Cl,–
COCCN1CCOCC12CCN(C(=O)c1ccn(C)n1)CC2,–
CSc1ncccc1C(=O)Nc1ccc2c(c1)CCC(=O)N2,–
Cc1cc(C)n(CCCC(=O)Nc2cccc(-c3ccc(F)cc3)c2)c(=O)n1,–
COc1ccccc1-n1c(-c2ccc(Br)cc2)cc2c1CC(C)(C)CC2=O,-92.2
CCOc1ccccc1-c1nc(Cc2noc(-c3cccnc3)n2)c(C)o1,-78.7
Cc1ccc(CN2CCCn3c(nc(CN(C)C)cc3=O)C2)s1,–
NC1(C(=O)O)CCN(Cc2cnc(C3CCCCC3)nc2)C1 (stereo not given),–
CNCCC=C1c2ccccc2CCc2ccccc21,-88!
CC(C)N(CCN1CCNCC1)C(C)C,–
CCCS(=O)(=O)N1CCc2ncc(Cn3cncn3)n2CC1,–
O=C(CCCl)NCCc1ccccc1,–
CCc1cc(-c2nccn2-c2ccc(-c3ccn[nH]3)cc2)on1,–
O=C1NC2(C=Cc3c(ccc4ccccc34)O2)Oc2ccccc21 (stereo not given),-107
Cc1ccc(CCNC(=O)c2cc3cc(S(=O)(=O)N(C)C)ccc3n2Cc2ccncc2)cc1,–
C=C(C)Cc1c(C)nc(-c2ccc(Cl)cc2)nc1OC(=S)N(CC)CC,-98
COc1cc(Cl)ccc1C(=O)N1CCC2(CCCO2)CC1,–
O=C(NCCS(=O)(=O)N1CCCC1)c1ccc(NC(=O)C2CCC2)cc1,–
COc1ccc(C2c3[nH]c4ccccc4c3CCN2C(=O)Cc2cccs2)cc1 (stereo not given),–
COc1cc(C(F)(F)F)cc(C(F)(F)F)c1C(N)=O,–
